Results on 93 molecules are retold here after PubChem BioAssay AID1851 (National Center for Advancing Translational Sciences (NCATS), 2009).

Screen size: about 16,000 compounds; about 4,000 (25%) were called active. About 26% were inconclusive and are not listed. The call rests on the fitted dose curve; in most records, active means well fitted curve in the direction sought with a large enough effect; inconclusive means small, poorly fitted or top-dose-only effect, or effect the other way; inactive means no such curve, though single readings can be large or run the other way. The list is a sample of the results.
On the % scale 0 is the no-effect control and ±100 the full control effect.

Sequence of Cytochrome P450 2C9 (Homo sapiens) (P11712 whole entry, looked up): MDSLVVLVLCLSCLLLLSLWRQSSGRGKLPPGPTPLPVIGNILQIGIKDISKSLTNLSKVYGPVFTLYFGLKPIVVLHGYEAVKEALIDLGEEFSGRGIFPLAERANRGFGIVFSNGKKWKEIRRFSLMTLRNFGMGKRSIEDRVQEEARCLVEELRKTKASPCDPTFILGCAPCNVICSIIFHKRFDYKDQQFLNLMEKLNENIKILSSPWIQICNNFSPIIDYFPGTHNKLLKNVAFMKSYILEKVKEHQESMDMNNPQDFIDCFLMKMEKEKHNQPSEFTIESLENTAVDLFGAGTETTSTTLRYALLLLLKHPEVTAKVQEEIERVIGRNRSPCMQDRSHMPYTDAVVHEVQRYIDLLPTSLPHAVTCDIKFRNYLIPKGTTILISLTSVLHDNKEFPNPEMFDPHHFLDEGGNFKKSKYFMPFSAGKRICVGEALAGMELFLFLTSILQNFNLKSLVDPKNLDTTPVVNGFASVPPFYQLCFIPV

The assay addresses Cytochrome P450 2C9 (Homo sapiens) (UniProt P11712). The assay can be described thus: Cytochrome panel assay with activity outcomes. The conditions noted are these: recombinant CYP, pro-luciferin dealkylation, luminescence, p450-cyp2c9; series mostly up to 57.1 µM.
Regarding `COc1cccc(NC(=O)CSc2nnc(CN3CCOCC3)n2C)c1`, the AC50 (usually the concentration at which the activity in the assay is half-maximal) is “inactive”.
On to `COc1ccc(NC(=O)CN(C)S(=O)(=O)c2ccc(Cl)cc2)c([N+](=O)[O-])c1`, for which the AC50 entry is “inactive”.
Take `CCCCCC(=O)Nc1cccc(-c2nc3ncccc3o2)c1`: the AC50 is 17.8 µM (active).
For the molecule `CC(C)NC(=O)N1CCCC2(CCN(C(=O)c3cccc(F)c3)CC2)C1`, the AC50 entry is “inactive”.
Same read-out and setting: the result for `CCOc1ccc2nc(C)cc(Nc3ccc4c(c3)OCCO4)c2c1` reads “inactive”.
Still for that read-out and setting: the result for `CCOC(=O)c1cc2c(C(F)(F)F)cc(-c3ccccc3)nc2o1` reads 2.24 µM (active); that for `CCCn1nnnc1-c1cc(Cl)cc(Cl)c1`, “inactive”.
For the molecule `N/C(CC/C(N)=N/O)=N\O`, the activity, negative = inhibition is -8.92% [at 11.4 µM] (inactive).
For `C/C(=C(/CCO)SSC[C@@H]1CCCO1)N(C=O)Cc1cnc(C)nc1N`, the AC50 result was “inactive”.
On the same count and under the same terms, then `O=C(Nc1cccc(F)c1)N1CC[C@@]2(CCCN(C(=O)c3cnccn3)C2)C1`, with “inactive”.
On the same count and under the same terms, the result for `Cn1cc(-c2nc3cnc(Oc4ccccc4)nc3n(C)c2=O)c2ccccc21` reads “inactive”; that for `CCC(=O)Nc1ccc2c(c1)C(=O)c1ccccc1C2=O`, 3.16 µM (active).
With `Cc1cc(C)c(O)c(Cc2cccc(Cc3cc(C)cc(C)c3O)c2O)c1`, the activity, negative = inhibition is 11.7% [at 11.4 µM] (inactive).
With `CNC(=O)[C@@H]1O[C@@H](n2cnc3c(NCc4cccc(I)c4)ncnc32)[C@H](O)[C@@H]1O`, the AC50 result was “inactive”.
Same read-out and setting: the result for `O=c1[nH]c(=O)c2nc3ccccc3nc2[nH]1` reads “inactive”; that for `Oc1c(C(O)(c2ccccc2)c2ccc3ccccc3c2O)ccc2ccccc12`, 0.794 µM (active).
Consider `CCc1ccc(OCC(=O)OC2CCS(=O)(=O)C2)cc1` (stereo not drawn), for which the AC50 entry is “inactive”.
Turning to `CCCCOc1ccc(-c2nnn(CC(=O)c3c[nH]c4ccccc34)n2)cc1`, the AC50 result was “inactive”.
As for `NC(N)=NN=Cc1c(Cl)cccc1Cl`, the AC50 result is “inactive”.
Take `NC1(C(=O)O)CC(C(=O)O)C1` (stereo not drawn): the AC50 result is “inactive”.
Regarding `CCOC(=O)NC(=O)CSc1nc2ccc(OCC)cc2[nH]1`, the AC50 entry is “inactive”.
Take `C[C@@H](C(=O)Nc1ccc2ccccc2c1)[C@H]1C[C@]1(C)[C@H](NS(=O)(=O)c1ccc2ccccc2c1)c1ccccc1`: the AC50 entry was “inactive”.
With `CCCCCCC1CC(C)(/C(C)=N/NC(N)=O)OC1=O` (stereo not drawn), the AC50 is 22.4 µM (active).
Still for that read-out and setting: then `C[n+]1cccc(CNC(=O)/C=N/O)c1`, with “inactive”.
`Cc1ccc(Nc2nc(Cl)nc(N(C)C#N)n2)cc1`: the AC50 was 15.8 µM (active).
Still for that read-out and setting: then `O=C(c1cnccn1)N1CCC2(CCCN(Cc3nccs3)C2)CC1`, with 15.8 µM (active).
On to `O=S(=O)(c1ccccc1)N1CCN(c2cc(-c3ccccc3)nc3ncnn23)CC1`, for which the AC50 is 12.6 µM (active).
Still for that read-out and setting: the result for `O=C(Nc1ccccc1)N1CCC2(CCNCC2)CC1` reads “inactive”.
For the molecule `Cc1nn(Cc2ccc([N+](=O)[O-])cc2)c(=O)n1-c1cccc(F)c1`, the AC50 entry was “inactive”.
The same measure, in the same setting: then `Cn1c(-c2ccc3c(c2)OCO3)cc(=O)c2ccccc21`, with “inactive”; and `COc1cccc(/C=N/Nc2nc(N3CCCC3)nc(N3CCCC3)n2)c1O`, with 12.6 µM (active); and `Cc1ccccc1-c1cc(-c2ccccc2O)on1`, with 8.91 µM (active).
Still for that read-out and setting: the result for `CN(C)CCOC(=O)[C@@H](c1ccccc1)C1(O)CCCC1` reads “inactive”; that for `O=C(c1cc(O)c(O)c([N+](=O)[O-])c1)c1ccccc1F`, 1.26 µM (active); that for `COC(=O)[C@@]1(Cc2ccc(F)cc2)[C@H]2c3cc(C(=O)N4CCCC4)n(Cc4ccc(Cl)c(C(F)(F)F)c4)c3C[C@H]2CN1C(=O)c1ccccc1`, 12.6 µM (active).
With `NC(=O)NC(=O)[C@H]1CCCC[C@@H]1C(=O)O`, the activity, negative = inhibition was 7.71% [at 11.4 µM] (inactive).
Consider `CCn1c(COc2ccccc2)nnc1SCC(=O)c1cccc([N+](=O)[O-])c1`, for which the AC50 was 22.4 µM (active).
On the same count and under the same terms, the result for `CN(C)c1ncc2nc(-c3cccs3)c(=O)n(Cc3cccs3)c2n1` reads “inactive”.
On the same count and under the same terms, then `CCC(=O)Nc1nnc(C(C)(C)C)s1`, with “inactive”.
With `CC1(C)CCC(NC(=O)[C@H](N)CCC(=O)O)CC1`, the AC50 entry is “inactive”.
Consider `CC1=CC(C)(C)Nc2ccc(CSc3ccccc3)cc21`, for which the AC50 was 0.2 µM (active).
The same measure, in the same setting: then `ClC(=Nc1cccc2ccccc12)N(c1ccccc1)c1ccccc1`, with 3.16 µM (active); and `O=c1oc2cc(Oc3ccc(C(F)(F)F)cc3[N+](=O)[O-])ccc2c2c1CCCC2`, with 12.6 µM (active); and `C[C@@H](CCc1ccccc1)NC[C@H](O)c1ccc(O)c(C(N)=O)c1`, with “inactive”.
As to `N=C1SCC(=O)N1c1nc(-c2ccccc2)cs1`, the AC50 entry is “inactive”.
Turning to `c1ccc(CN2CC[C@@H](CNc3ncnc4ccccc34)C2)cc1`, the activity, negative = inhibition was 22.2% [at 11.4 µM] (inactive).
On to `COc1ccccc1NC(=O)c1nc[nH]c1C(=O)Nc1ccccc1OC`, for which the AC50 result is “inactive”.
On to `N#C[C@H](c1ccccc1)N1CCCN([C@@H](C#N)c2ccccc2)C1c1ccccc1O` (stereo partly drawn), for which the AC50 is 3.16 µM (active).
For the molecule `C/C(CCN1CCCc2nc(C)c(C)cc21)=N\O[C@@H](C)c1cn([C@H](CO)Cc2ccccc2)nn1`, the activity, negative = inhibition is -12.1% [at 11.4 µM] (inactive).
For the molecule `S=C(S)NCCN1CCNCC1`, the activity, negative = inhibition is -16.5% [at 11.4 µM] (inactive).
Turning to `CC(=O)Nc1ccc(NC(=O)CSc2nnc(-c3ccccc3)n2Cc2ccc3c(c2)OCO3)cc1`, the AC50 is 11.2 µM (active).
On to `Cc1ccc(NC(=O)CSCC(=O)Nc2ccc(N3CCOCC3)c(Cl)c2)cc1`, for which the AC50 was 5.01 µM (active).
Still for that read-out and setting: the result for `Cc1ccc(C(=O)ON=C2CCN(S(=O)(=O)c3ccccc3)CC2)cc1` reads “inactive”; that for `CC(=O)c1cc2ccccc2oc1=O`, “inactive”.
Same read-out and setting: then `COc1ccc(C2c3c(ncn(CCN4CCOCC4)c3=N)Oc3ccc4ccccc4c32)cc1OC` (stereo not drawn), with 8.91 µM (active); and `Cc1c(Cl)cccc1NC(=O)CC1NCCNC1=O` (stereo not drawn), with “inactive”; and `NC1(C(=O)O)C[C@@H](C(=O)O)[C@H](C(=O)O)C1`, with “inactive”.
Still for that read-out and setting: the result for `CCOc1ccc(C(=O)NC(=S)N(Cc2ccccc2)Cc2ccccc2)cc1` reads 10 µM (active); that for `COC(=O)N1CCC2(CCN(C(=O)Nc3cccc(F)c3)CC2)CC1`, “inactive”.
With `Cc1noc(C)c1-c1nc(NCCN2CCOCC2)c2ccccc2n1`, the activity, negative = inhibition was 1.01% [at 2.29 µM] (inactive).
As for `Cc1ccc(-n2ccnc2SCC(=O)N(CC(C)C)C2CCS(=O)(=O)C2)c(C)c1` (stereo not drawn), the half-maximal activity concentration (AC50) is 14.1 µM (active).
Turning to `c1ccc2c(CC3NCCN3)cccc2c1`, the activity, negative = inhibition was -9.35% [at 11.4 µM] (inactive).
As for `O=C(O)c1cc(=O)c2c(Cl)cc(Cl)cc2[nH]1`, the AC50 result is “inactive”.
Take `Cc1c(NC(=O)CN2C(=O)C3C4C=CC(C4)C3C2=O)c(=O)n(-c2ccccc2)n1C` (stereo not drawn): the AC50 entry is “inactive”.
The same measure, in the same setting: then `COCCn1c(=O)c(-c2cccc(C#N)c2)nc2cnc(N(C)C)nc21`, with “inactive”.
Regarding `Cc1ccccc1/C=C\C1=NCCN1`, the AC50 result is “inactive”.
The same measure, in the same setting: the result for `Cc1oc2c(C)c(O)ccc2c(=O)c1-c1ccc2ccccc2n1` reads “inactive”.
For the molecule `Cc1cccc2c1OCC/C2=N\NC(=O)COc1ccccc1`, the AC50 was 15.8 µM (active).
With `CC(=O)Nc1cc(C(F)(F)F)ccc1Oc1cccc(Br)c1`, the AC50 is 3.98 µM (active).
Same read-out and setting: then `O=C(Nc1cccc(F)c1)N1CCC2(CC1)CCN(C(=O)c1csnn1)CC2`, with “inactive”.
For the molecule `FC(F)(F)c1ccccc1-c1cncnc1NCc1cccs1`, the activity, negative = inhibition was -5.24% [at 2.29 µM] (inactive).
For the molecule `Cc1noc(C)c1-c1nccc(NCCN2CCOCC2)n1`, the activity, negative = inhibition is 3.29% [at 2.29 µM] (inactive).
In the case of `C[C@@]12C[C@H](O)[C@@H]3[C@H](CCC4=CC(=O)CC[C@]43C)[C@H]1CC[C@@H]2c1csc(N)n1`, the activity, negative = inhibition was 0.854% [at 11.4 µM] (inactive).
Consider `CN(C)CC/C=C1\c2ccccc2Sc2ccc(Cl)cc21`, for which the AC50 result was “inactive”.
Regarding `COc1ccc(NS(=O)(=O)c2ccc(I)cc2)cc1N1CCN(C)CC1`, the AC50 result was “inactive”.
Same read-out and setting: then `CN1Cc2c(N)cccc2[C@H](c2ccccc2)C1`, with “inactive”; and `Cc1ccc(C2NC(c3ccc(C)cc3)C(C)C(=NO)C2C)cc1` (stereo not drawn), with 6.31 µM (active); and `Cc1cn2c(-c3ccncc3)nnc2s1`, with “inactive”.
Still for that read-out and setting: the result for `COc1ccccc1NC(=O)CN1CCN(CC(=O)Nc2ccc(OCc3ccccc3)cc2)CC1` reads 2.24 µM (active); that for `COc1ccccc1CCn1c(=O)c(-c2ccc(F)cc2)nc2cncnc21`, 3.98 µM (active).
Still for that read-out and setting: then `Cc1ccccc1[C@@H](OCCN(C)C)c1ccccc1`, with “inactive”; and `N=c1nc(N2CCCCC2)cc(N)n1O`, with “inactive”.
With `COCCNc1nc(-c2ccccc2OC)nc2ccccc12`, the activity, negative = inhibition is 5.14% [at 2.29 µM] (inactive).
Still for that read-out and setting: then `c1ccc2c(NC3CC3)nc(-c3ccoc3)nc2c1`, with -17.7% [at 2.29 µM] (inactive).
Take `Cc1cc(Cl)ccc1Nc1sc(C(=O)c2cc3cc(Cl)ccc3o2)c(N)c1C#N`: the AC50 was 1.26 µM (active).
The same measure, in the same setting: then `O=C(O)[C@H]1CCCNC1`, with “inactive”; and `OC[C@@H]1O[C@@H](n2cnc3cncnc32)[C@@H](O)[C@H]1O`, with “inactive”; and `COc1cccc(Cn2c(=O)cnc3cnc(Nc4cccc(OC)c4)nc32)c1`, with 2 µM (active).
Same read-out and setting: then `O=C(NCCCN1CCCCCC1)C1CC(=O)N(CCc2ccccc2)C1` (stereo not drawn), with “inactive”; and `COc1cccc(-c2nc(NCCc3c[nH]c4ccc(OC)cc34)c3ccccc3n2)c1`, with 0.794 µM (active).
Turning to `CS(=O)(=O)Nc1cccc(-c2ccc3ncnc(Nc4ccccc4)c3c2)c1`, the activity, negative = inhibition was -12.6% [at 2.29 µM] (inactive).
For the molecule `c1ccc(-c2noc(CSc3nnnn3C3CCCCC3)n2)cc1`, the AC50 is 3.55 µM (active).
Turning to `Cc1noc(NC(=O)Nc2ccccc2F)c1C#N`, the activity, negative = inhibition is -5.47% [at 11.4 µM] (inactive).
